According to the supplement of paper PMC9135407:
“And” between values parts separate entries of the source, which are not always exact repeats. Equal values may be shown once. Where a name gives a salt, the structure may show the parent alone. The whole screen tested about 5,800 compounds, of which about 620 (11%) showed activity. What follows is part of a selection rich in actives, with near analogues and random picks from the rest. Values without a mark were called inactive.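 The calls were made as follows: active = score above a cut-off or among the top three wells of a plate; in these data no inactive exceeds 0.85.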

System: primary human hepatic stellate cells (donor 1)
Assay: scaled lipid accumulation score (0 = DMSO-like, 1 = nortriptyline-like); higher = stronger HSC inactivation (lipid re-accumulation), active = hit call of the paper
Conditions: 48 h
[1] = library stock concentration: 1 mM
[2] = library stock concentration: 10 mM
[3] = library stock concentration: 3.33 mM
[4] = library stock concentration: 80 uM
[5] = library stock concentration: 400 uM
[6] = library stock concentration: 2 mM

Question: `CC(=O)N[C@@H](CSC/C=C(\C)CCC=C(C)C)C(=O)O` [N-Acetyl-S-geranyl-L-cysteine] was tested. Which “scaled lipid accumulation score” value [1] did it give?
Answer: The value was no more than -0.021.

Question: For `CCC(=O)O[C@H]1CC[C@H]2[C@@H]3CCc4cc(O)ccc4[C@H]3CC[C@]12C` [Estradiol propionate], which “scaled lipid accumulation score” value (library stock concentration: 6.1 mM) is on record?
Answer: Its value is 0.254.

Question: And the “scaled lipid accumulation score” value [2]?
Answer: The value was 0.443.

Question: For `O=C1OC2(c3ccc(O)cc3Oc3cc(OS(=O)(=O)c4c(F)c(F)c(F)c(F)c4F)ccc32)c2ccccc21` (stereo not drawn) [Pentafluorobenzenesulfonyl fluorescein], which “scaled lipid accumulation score” value [1] is on record?
Answer: The value was no more than 0.

Question: What does the source list for `CO[C@H]1C[C@@H]2CC[C@@H](C)[C@@](O)(O2)C(=O)C(=O)N2CCCC[C@H]2C(=O)O[C@H]([C@H](C)C[C@@H]2CC[C@@H](OC(=O)C(C)(CO)CO)[C@H](OC)C2)CC(=O)[C@H](C)/C=C(\C)[C@@H](O)[C@@H](OC)C(=O)[C@H](C)C[C@H](C)/C=C/C=C/C=C/1C`?
Answer: scaled lipid accumulation score [3]: 0.032; scaled lipid accumulation score [2]: 0.094

Question: How did the “scaled lipid accumulation score” value [3] turn out when `CN1CCN(C2CCN(C(=O)Nc3cc(Oc4ccc(NC(=O)C5(C(=O)Nc6ccc(F)cc6)CC5)c(F)c4)ccn3)CC2)CC1` [Golvatinib (E7050)] [listing 1 of 2 here] was run?
Answer: Its value is 0.979 (active).

Question: `CN1CCN(C2CCN(C(=O)Nc3cc(Oc4ccc(NC(=O)C5(C(=O)Nc6ccc(F)cc6)CC5)c(F)c4)ccn3)CC2)CC1` [Golvatinib (E7050)] [listing 2 of 2 here] was tested. Which “scaled lipid accumulation score” value [2] did it give?
Answer: The value was 0.429.

Question: `CC/C=C\C/C=C\C/C=C\C/C=C\C/C=C\C/C=C\CCC(=O)NCCO` [Docosahexaenoyl Ethanolamide] was tested. Which “scaled lipid accumulation score” value [1] did it give?
Answer: The value was 0.03.

Question: Which “scaled lipid accumulation score” value [2] does the source give for `COc1cc(OC2CCN(C)CC2)ccc1Nc1ncc2c(n1)n(C1CCCC1)c(=O)n2C` [listing 1 of 2 here] here?
Answer: The value was 1.06 (active).

Question: Which results are given for `COc1cc(N2CCC(N3CCN(C)CC3)CC2)ccc1Nc1ncnc(Nc2ccccc2S(=O)(=O)C(C)C)n1`?
Answer: scaled lipid accumulation score [4]: ≤ 0; scaled lipid accumulation score [5]: 0.045; scaled lipid accumulation score [6]: 0.433; scaled lipid accumulation score [2]: 0.819

Question: Which “scaled lipid accumulation score” value [3] does the source give for `COc1cc(OC2CCN(C)CC2)ccc1Nc1ncc2c(n1)n(C1CCCC1)c(=O)n2C` [listing 2 of 2 here] here?
Answer: The value was 0.441.

Question: For `C[C@H](C(=O)O)c1ccc(-c2ccccc2)c(F)c1` [(S)-Flurbiprofen], which “scaled lipid accumulation score” value [1] is on record?
Answer: Its value is 0.003.

Question: `Cl.Nc1ccc(C(=O)Nc2cccc(-c3nc(N4CCOCC4)c4oc5ncccc5c4n3)c2)cn1` was tested. Which “scaled lipid accumulation score” value [6] did it give?
Answer: Its value is 1.74 (active).

Question: What about the “scaled lipid accumulation score” value [2] of the same compound?
Answer: Its value is 1.25 (active).

Question: For `O=c1cc(N2CCOCC2)oc2c1ccc1ccccc12` [DNA-PK Inhibitor II], which “scaled lipid accumulation score” value [3] is on record?
Answer: Its value is no more than 0.

Question: Which “scaled lipid accumulation score” value [4] does the source give for `Nc1ccc(C(=O)Nc2cccc(-c3nc(N4CCOCC4)c4oc5ncccc5c4n3)c2)cn1` [listing 1 of 3 here] here?
Answer: Its value is no more than -0.009.

Question: What about the “scaled lipid accumulation score” value [5] of the same compound?
Answer: Its value is 0.031 and ≤ -0.005.

Question: What about the “scaled lipid accumulation score” value [6] of the same compound?
Answer: Its value is 0.229.

Question: What about the “scaled lipid accumulation score” value [3] of the same compound?
Answer: Its value is 0.647.

Question: For `CC(C)(O)c1cc2nc(-c3cnc(N)nc3)nc(N3CCOCC3)c2s1`, which “scaled lipid accumulation score” value [5] is on record?
Answer: Its value is no more than -0.005.

Question: And the “scaled lipid accumulation score” value [6]?
Answer: The value was no more than -0.005.

Question: And the “scaled lipid accumulation score” value [2]?
Answer: The value was 0.006.

Question: For `Oc1cccc(-c2nc(N3CCOCC3)c3sccc3n2)c1` [PI3-Kinase .alpha. Inhibitor 2], which “scaled lipid accumulation score” value [1] is on record?
Answer: Its value is no more than 0.

Question: For `Oc1cccc(-c2nc(N3CCOCC3)c3oc4ncccc4c3n2)c1` [listing 1 of 2 here], which “scaled lipid accumulation score” value [2] is on record?
Answer: Its value is 0.923 (active).

Question: For `Nc1ccc(C(=O)Nc2cccc(-c3nc(N4CCOCC4)c4oc5ncccc5c4n3)c2)cn1` [listing 2 of 3 here], which “scaled lipid accumulation score” value [2] is on record?
Answer: The value was 0.915 (active).

Question: With `O=c1cc(N2CCOCC2)oc2c1ccc1ccccc12` as the compound, how does the “scaled lipid accumulation score” value [4] read?
Answer: Its value is no more than 0.

Question: And the “scaled lipid accumulation score” value [5]?
Answer: The value was no more than 0.

Question: And the “scaled lipid accumulation score” value [6]?
Answer: The value was no more than 0.

Question: What about the “scaled lipid accumulation score” value [2] of the same compound?
Answer: Its value is ≤ 0 and 0.033.

Question: With `COc1ccc(-c2nc(N3CCOCC3)c3sc(CN(C)c4ncc(C(=O)NO)cn4)cc3n2)cn1` as the compound, how does the “scaled lipid accumulation score” value [4] read?
Answer: Its value is 0.745.

Question: And the “scaled lipid accumulation score” value [5]?
Answer: Its value is 0.648.

Question: And the “scaled lipid accumulation score” value [6]?
Answer: Its value is 0.67.

Question: And the “scaled lipid accumulation score” value [3]?
Answer: Its value is 0.439.

Question: And the “scaled lipid accumulation score” value [2]?
Answer: The value was 0.447 and 0.588.

Question: What does the source list for `Cc1c(CN2CCN(C(=O)[C@H](C)O)CC2)sc2c(N3CCOCC3)nc(-c3cnc(N)nc3)nc12`?
Answer: scaled lipid accumulation score [4]: 0.079; scaled lipid accumulation score [5]: ≤ -0.015; scaled lipid accumulation score [6]: ≤ -0.016; scaled lipid accumulation score [3]: ≤ 0; scaled lipid accumulation score [2]: ≤ 0 and ≤ -0.016

Question: `Nc1ccc(C(=O)Nc2cccc(-c3nc(N4CCOCC4)c4oc5ncccc5c4n3)c2)cn1` [listing 3 of 3 here] was tested. Which “scaled lipid accumulation score” value [2] did it give?
Answer: Its value is 0.995 (active).

Question: How did the “scaled lipid accumulation score” value [4] turn out when `Oc1cccc(-c2nc(N3CCOCC3)c3oc4ncccc4c3n2)c1` [listing 2 of 2 here] was run?
Answer: Its value is 0.118.

Question: And the “scaled lipid accumulation score” value [5]?
Answer: Its value is 0.051 and ≤ -0.005.

Question: And the “scaled lipid accumulation score” value [1]?
Answer: The value was no more than 0.

Question: What about the “scaled lipid accumulation score” value [6] of the same compound?
Answer: The value was ≤ -0.009 and ≤ -0.005.

Question: What about the “scaled lipid accumulation score” value [3] of the same compound?
Answer: Its value is 0.203 and 0.016.

Question: What about the “scaled lipid accumulation score” value [2] of the same compound?
Answer: Its value is 0.796 and 0.279.

Question: Which “scaled lipid accumulation score” value [1] does the source give for `CC(Cc1ccc(O)c(O)c1)C(C)Cc1ccc(O)c(O)c1` (stereo not drawn) [Nordihydroguaiaretic Acid] here?
Answer: The value was 0.042.

Question: Which “scaled lipid accumulation score” value [3] does the source give for `COc1ccc(-n2c(C)c([N+](=O)[O-])c3ccc(O)cc32)cc1` here?
Answer: Its value is 0.252.

Question: What about the “scaled lipid accumulation score” value [2] of the same compound?
Answer: Its value is 0.703.

Question: With `O/N=C/c1ccc(-c2ccc(O)c(F)c2)c(Cl)c1O` as the compound, how does the “scaled lipid accumulation score” value [2] read?
Answer: Its value is 0.02.

Question: With `COc1ccc([C@H]2CNC(=O)C2)cc1OC1CCCC1` [(S)-(+)-Rolipram] as the compound, how does the “scaled lipid accumulation score” value [2] read?
Answer: Its value is no more than -0.006.

Question: How did the “scaled lipid accumulation score” value [1] turn out when `C[C@H](N)C(=O)CCCCCC(=O)O` [KAPA (hydrochloride)] was run?
Answer: The value was 0.007.

Question: With `O=C1[C@H](Cc2ccc(O)cc2)N2C(=O)CCN(C(=O)NCc3ccccc3)[C@H]2CN1Cc1cccc2ccccc12` as the compound, how does the “scaled lipid accumulation score” value [3] read?
Answer: The value was no more than 0.

Question: What about the “scaled lipid accumulation score” value [2] of the same compound?
Answer: Its value is 0.29.

Question: Which “scaled lipid accumulation score” value [3] does the source give for `CC(=Cc1ccc(C(=O)O)cc1)c1ccc2c(c1)C(C)(C)CCC2(C)C` [TTNPB (Arotinoid Acid)] here?
Answer: The value was no more than 0.

Question: And the “scaled lipid accumulation score” value [2]?
Answer: Its value is no more than -0.001.

Question: For `CC(=Cc1ccc(C(=O)O)cc1)c1ccc2c(c1)C(C)(C)CCC2(C)C`, which “scaled lipid accumulation score” value [1] is on record?
Answer: Its value is no more than -0.021.

Question: And the “scaled lipid accumulation score” value [2]?
Answer: The value was no more than 0.

Question: How did the “scaled lipid accumulation score” value [2] turn out when `CCCCCCCCCC(=O)N[C@@H](Cc1c[nH]c2ccccc12)C(=O)N[C@@H](CC(N)=O)C(=O)N[C@@H](CC(=O)O)C(=O)N[C@@H]1C(=O)NCC(=O)N[C@@H](CCCN)C(=O)N[C@@H](CC(=O)O)C(=O)N[C@H](C)C(=O)N[C@@H](CC(=O)O)C(=O)NCC(=O)N[C@H](CO)C(=O)N[C@@H]([C@H](C)CC(=O)O)C(=O)N[C@@H](CC(=O)c2ccccc2N)C(=O)O[C@@H]1C` [DAPTOMYCIN (5 millimolar/DMSO)] was run?
Answer: The value was no more than 0.
